The values below come from PubChem BioAssay (NCATS).

The structures appear in SMILES notation. Results filed as inconclusive are left out. Activity calls are given as the source filed them. Unless noted, the call rests on the fitted dose curve; in most records, active means well fitted cell-killing curve with a large enough effect; inconclusive means small, poorly fitted or top-dose-only effect; inactive means flat fitted curve, though single readings scatter.

Assay [1] is described as follows: Cell Viability - LYMP2-002 (AID 977).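 Further: series mostly up to about 92 µM; compound exposure lasted 24 h at 37 °C; plate controls were DMSO only for no effect and 92 µM tetraoctylammonium bromide for full effect.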 An outline of the steps:
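Human lymphoblastoid LYMP2-002 cells, 2500 per well, exposed to compounds for 24 h at 37 C in complete medium; viability read as intracellular ATP by CellTiter-Glo luminescence, AC50 from Hill fits.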

Assay [2] is described as follows: Cell Viability - LYMP2-006 (AID 978). Further: series mostly up to about 92 µM; on the % scale 0 is the no-effect control and ±100 the full control effect; nearly all actives have a fitted effect of over 60% in size. In short, it runs like this:
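qHTS, 1536-well; 2500 cells/well, 5 hr 37 C; cpd 24 hr 37 C; CellTiter-Glo 30 min RT; luminescence. Tetraoctylammonium bromide pos. ctrl. AC50 via Hill eqn.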

Assay [3] in a line: Cell Viability - LYMP2-007 (AID 979).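 Further: cells exposed to compound for 24 h before reading; 0% = DMSO only and the negative end = 92 µM tetraoctylammonium bromide; nearly all actives have a fitted effect of over 60% in size.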 An outline of the steps:
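Acute toxicity is scored as a concentration-dependent fall in intracellular ATP in human lymphoblastoid cells treated 24 hr at 37 C, measured by luciferase luminescence; Hill-equation modelling yields AC50.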

Assay [4] in a line: Cell Viability - LYMP2-008 (AID 980). Further: on the % scale 0 is the no-effect control and ±100 the full control effect; nearly all actives have a fitted effect of over 60% in size. In short, it runs like this: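 Acute cytotoxicity is scored as concentration-dependent loss of cellular ATP in a human lymphoblastoid line after 24 hr treatment at 37 C. ATP is quantified by luciferase luminescence.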
Assay [5] in a line: Cell Viability - LYMP2-010 (AID 981). Further: on the % scale 0 is the no-effect control and ±100 the full control effect; nearly all actives have a fitted effect of over 55% in size. An outline of the steps: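 Acute toxicity is scored as a concentration-dependent loss of cellular ATP in human lymphoblastoid cells after 24 hr compound exposure in complete medium. Tetraoctylammonium bromide is the positive control.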
Assay [6] is described as follows: Cell Viability - LYMP2-012 (AID 982).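 Further: cellular ATP by luciferase luminescence where a drop means cytotoxicity; cells exposed to compound for one day before reading; 0% = DMSO only and full loss = 92 µM tetraoctylammonium bromide; nearly all actives have a fitted effect of over 55% in size.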
Assay [7] is described as follows: Cell Viability - LYMP2-014 (AID 983).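 Further: series mostly up to about 92 µM; plate controls were DMSO only for no effect and 92 µM tetraoctylammonium bromide for full effect; nearly all actives have a fitted effect of over 50% in size.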 In short, it runs like this:
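Decrease in intracellular ATP after 24 hr treatment at 37 C, measured by luciferase luminescence, indicated cytotoxicity. Concentration-response data were fitted with the standard Hill equation to give AC50.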

The nature of assay [8]: Cell Viability - LYMP2-016 (AID 984). Further: on the % scale 0 is the no-effect control and ±100 the full control effect; nearly all actives have a fitted effect of over 55% in size. An outline of the steps: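 qHTS, 1536-well: 2500 LYMP2-016 cells/well, 5 hr 37 C, compound added, 24 hr 37 C, CellTiter-Glo 30 min RT, luminescence. Tetraoctylammonium bromide positive control. AC50 via Hill fit.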
The nature of assay [9]: Cell Viability - LYMP2-020 (AID 986).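 Further: series mostly up to about 92 µM; plate controls were DMSO only for no effect and tetraoctylammonium bromide at 92 µM for full effect; nearly all actives have a fitted effect of over 55% in size.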 An outline of the steps:
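Acute cytotoxicity in a human lymphoblastoid line is scored as a concentration-dependent fall in cellular ATP after 24 hr at 37 C in complete medium. The positive control is tetraoctylammonium bromide, and potency is given as Hill-fit AC50.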

Assay [10] in a line: Cell Viability - LYMP2-022 (AID 987). In short, it runs like this:
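Acute toxicity in a human lymphoblastoid line is scored as decreased intracellular ATP after 24 hr compound treatment at 37 C. ATP is measured by CellTiter-Glo luminescence; curves are fitted with the Hill equation to give AC50.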

The nature of assay [11]: Cell Viability - LYMP2-024 (AID 988).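 Further: plate controls were DMSO only for no effect and 92 µM tetraoctylammonium bromide for full effect; nearly all actives have a fitted effect of over 60% in size.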 In short, it runs like this:
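Acute toxicity is measured as concentration-dependent loss of intracellular ATP in a human lymphoblastoid line treated 24 hours at 37 C. Luciferase luminescence quantifies ATP; AC50 values come from standard Hill-equation modelling.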

Assay [12] is described as follows: Cell Viability - LYMP2-026 (AID 989). Further: on the % scale 0 is the no-effect control and ±100 the full control effect; nearly all actives have a fitted effect of over 50% in size. An outline of the steps: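 Concentration-dependent loss of intracellular ATP in human lymphoblastoid cells after 24 hr at 37 C, quantified by luciferase luminescence. AC50 derived from standard Hill equation.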
Assay [13] in a line: Cell Viability - LYMP1-002 - Assay at 24 hr (AID 993). Further: on the % scale 0 is the no-effect control and ±100 the full control effect. In short, it runs like this: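 qHTS, LYMP1-002 lymphoblastoid, 24 h cpd, 37 C, CellTiter-Glo ATP luminescence; AC50 via Hill eq.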
Assay [14] can be described thus: Cell Viability - LYMP1-002 - Assay at 40 hr (AID 994). An outline of the steps: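 Viability in the human lymphoblastoid line was measured as intracellular ATP via CellTiter-Glo after 40 hr compound exposure. Tetraoctylammonium bromide served as positive control.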
For assay [15], the target named is Estrogen receptor (Homo sapiens) (UniProt P03372). Kind of assay: qHTS assay for small molecule antagonists of estrogen receptor alpha signaling (AID 588513; active means well fitted curve in the direction sought with a large enough effect in the signal ratio, with a control signal flat, not every such curve was filed as active; the % refers to the signal ratio; further: on the % scale 0 is the no-effect control and ±100 the full control effect). An outline of the steps:
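Beta-lactamase reporter, antagonist mode, HEK 293 GripTite cells; 0.5nM E2 stimulus, 18 h, 37 C; CCF4 dye 2 h RT; fluorescence. IC50 and efficacy from Hill fits, normalized to E2 and DMSO.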

The target is the same in assay [16]. Kind of assay: qHTS assay for small molecule agonists of estrogen receptor alpha signaling (AID 588514; calls by dose curve;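 further: 0% = vehicle only and 100% = reference agonist; nearly all actives have a fitted effect of over 70% in size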). In short, it runs like this:
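Reporter-gene assay. […] controls beta-lactamase in HEK 293 GripTite cells; after 18 hrs with compound, CCF4 substrate is added for 2 hrs and fluorescence is read.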
Background: Quantitative high-throughput screening tests each substance at several concentrations.

Assay [17] deals with Bile acid receptor (Homo sapiens) (UniProt Q96RI1). Kind of assay: qHTS assay for small molecule antagonists of farnesoid X receptor signaling (AID 588526; calls by dose curve; further: on the % scale 0 is the no-effect control and ±100 the full control effect). An outline of the steps: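 Antagonist mode: titrated compounds tested against chenodeoxycholic acid stimulation (normalized to 50 uM CDCA and DMSO) in GeneBLAzer HEK293T cells for 16 h. Beta-lactamase read by CCF4 fluorescence; IC50 from Hill fits.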
Sequence of Bile acid receptor (Homo sapiens) (Q96RI1 whole entry, looked up): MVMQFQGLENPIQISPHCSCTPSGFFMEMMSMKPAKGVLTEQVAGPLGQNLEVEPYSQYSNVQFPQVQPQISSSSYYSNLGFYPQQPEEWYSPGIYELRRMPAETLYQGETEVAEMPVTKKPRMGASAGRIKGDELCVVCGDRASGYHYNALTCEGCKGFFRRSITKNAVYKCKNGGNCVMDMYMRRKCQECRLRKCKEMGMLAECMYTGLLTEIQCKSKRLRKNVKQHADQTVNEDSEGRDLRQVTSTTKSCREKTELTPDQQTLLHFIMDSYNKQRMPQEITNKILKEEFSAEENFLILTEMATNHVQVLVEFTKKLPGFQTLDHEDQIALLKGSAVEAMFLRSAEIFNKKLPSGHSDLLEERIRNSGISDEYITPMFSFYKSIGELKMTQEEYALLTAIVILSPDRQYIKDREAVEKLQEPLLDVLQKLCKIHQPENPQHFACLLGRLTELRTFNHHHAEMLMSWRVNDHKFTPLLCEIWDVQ

The target of assay [18] is Glucocorticoid receptor (Homo sapiens) (UniProt P04150). Kind of assay: qHTS assay for small molecule agonists of glucocorticoid receptor signaling (AID 588532; active means well fitted curve in the direction sought with a large enough effect in the signal ratio, with a control signal flat; the % refers to the signal ratio;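 further: 100% = dexamethasone at 0.1 µM and 0% = DMSO only wells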). Particulars: HeLa MMTV-bla, beta-lactamase ratio, agonist, 18 h; stronger effect = higher value; percent of dexamethasone control, DMSO zero. An outline of the steps: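 Cells were plated and rested 3-5 h at 37 C, compounds were added in titration and incubated 18 h, then CCF4 substrate was loaded for 2 h at RT before reading blue/green fluorescence. EC50 came from Hill-equation fitting.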
Sequence of Glucocorticoid receptor (Homo sapiens) (P04150 whole entry, looked up): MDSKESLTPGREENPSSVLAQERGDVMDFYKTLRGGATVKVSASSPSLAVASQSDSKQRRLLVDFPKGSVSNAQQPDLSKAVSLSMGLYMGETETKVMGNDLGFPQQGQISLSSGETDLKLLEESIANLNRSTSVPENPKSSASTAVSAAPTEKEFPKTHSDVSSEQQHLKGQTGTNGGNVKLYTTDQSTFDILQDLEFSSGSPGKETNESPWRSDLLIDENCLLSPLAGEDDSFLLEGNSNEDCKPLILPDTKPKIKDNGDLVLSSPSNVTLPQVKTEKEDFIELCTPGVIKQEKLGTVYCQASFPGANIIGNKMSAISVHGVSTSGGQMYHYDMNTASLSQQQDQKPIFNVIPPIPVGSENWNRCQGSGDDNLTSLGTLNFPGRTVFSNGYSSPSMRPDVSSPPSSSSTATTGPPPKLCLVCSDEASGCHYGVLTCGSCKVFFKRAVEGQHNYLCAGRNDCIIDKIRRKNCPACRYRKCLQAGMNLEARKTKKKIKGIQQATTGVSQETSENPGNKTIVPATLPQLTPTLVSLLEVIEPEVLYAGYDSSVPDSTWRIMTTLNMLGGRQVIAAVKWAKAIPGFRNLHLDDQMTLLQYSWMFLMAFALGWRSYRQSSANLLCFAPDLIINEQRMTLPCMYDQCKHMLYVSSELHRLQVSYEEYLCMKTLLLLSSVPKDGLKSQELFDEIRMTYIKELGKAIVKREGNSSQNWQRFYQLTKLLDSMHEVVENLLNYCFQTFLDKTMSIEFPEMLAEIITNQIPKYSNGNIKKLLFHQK

Assay [19] shares this target. Kind of assay: qHTS assay for small molecule antagonists of glucocorticoid receptor signaling (AID 588533; active means well fitted inhibition curve with a large enough effect in the signal ratio, with a control signal flat, not every such curve was filed as active; the % refers to the signal ratio;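 further: cells stimulated with 2 nM dexamethasone as agonist; on the % scale 0 is the no-effect control and ±100 the full control effect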). An outline of the steps:
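Antagonist-mode qHTS: compound titrations added to GRE-bla HeLa cells, then dexamethasone 2 nM final; 18 h, 37 C. CCF4 FRET fluorescence normalized to dexamethasone and DMSO; IC50 from Hill fit.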

Assay [20] can be described thus: qHTS assay for small molecule antagonists of peroxisome proliferator-activated receptor delta signaling (AID 588535; active means well fitted inhibition curve with a large enough effect in the signal ratio, with a control signal flat, not every such curve was filed as active; the % refers to the signal ratio;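 on max response: cells co-treated with a PPAR-delta agonist as stimulator during compound exposure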). As to conditions: HEK293T PPARd-UAS-bla, beta-lactamase FRET ratio, 18 h; 460 nm channel. An outline of the steps:
(§1)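 Cells were seeded at 4000 per well in assay medium containing 2% charcoal/dextran FBS and held 5 hrs at 37 C. Compounds were then added for 18 hrs. CCF4 substrate was applied for 2 hrs at room temperature before fluorescence reading.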

Assay [21] addresses Peroxisome proliferator-activated receptor delta (Homo sapiens) (UniProt Q03181). The description is as above. An outline of the steps:
as §1

Assay [22] addresses Peroxisome proliferator-activated receptor gamma (Homo sapiens) (UniProt P37231). Kind of assay: qHTS assay for small molecule agonists of peroxisome proliferator-activated receptor gamma signaling (AID 588536; active means well fitted curve in the direction sought with a large enough effect in the signal ratio, with a control signal flat, not every such curve was filed as active; the % refers to the signal ratio;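 further: 0% = DMSO basal wells and 100% = rosiglitazone at 2 µM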). An outline of the steps:
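PPAR-gamma-UAS-bla HEK293 cells in medium with 1% charcoal/dextran-treated FBS were exposed to compounds for 16 h at 37 C. Beta-lactamase activity was read with CCF4 substrate (405 nm excitation, 460/530 nm emission).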

Sequence of Estrogen receptor (Homo sapiens) (P03372 whole entry, looked up): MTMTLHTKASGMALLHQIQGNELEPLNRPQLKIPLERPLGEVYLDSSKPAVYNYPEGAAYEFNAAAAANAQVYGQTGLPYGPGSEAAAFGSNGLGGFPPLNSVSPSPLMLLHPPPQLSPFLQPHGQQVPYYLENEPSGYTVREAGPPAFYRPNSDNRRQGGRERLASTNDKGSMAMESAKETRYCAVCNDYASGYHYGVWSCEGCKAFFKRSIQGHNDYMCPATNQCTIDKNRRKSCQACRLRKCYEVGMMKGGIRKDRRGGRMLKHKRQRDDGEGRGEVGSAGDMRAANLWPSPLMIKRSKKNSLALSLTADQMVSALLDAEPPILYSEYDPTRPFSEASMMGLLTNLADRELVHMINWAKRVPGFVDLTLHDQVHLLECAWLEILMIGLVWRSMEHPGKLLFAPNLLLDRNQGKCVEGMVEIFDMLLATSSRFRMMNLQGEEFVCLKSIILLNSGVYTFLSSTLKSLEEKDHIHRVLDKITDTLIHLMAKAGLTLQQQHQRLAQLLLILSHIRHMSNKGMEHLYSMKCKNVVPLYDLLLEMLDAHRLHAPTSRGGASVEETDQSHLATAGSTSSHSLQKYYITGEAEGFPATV
Sequence of Peroxisome proliferator-activated receptor delta (Homo sapiens) (Q03181 whole entry, looked up): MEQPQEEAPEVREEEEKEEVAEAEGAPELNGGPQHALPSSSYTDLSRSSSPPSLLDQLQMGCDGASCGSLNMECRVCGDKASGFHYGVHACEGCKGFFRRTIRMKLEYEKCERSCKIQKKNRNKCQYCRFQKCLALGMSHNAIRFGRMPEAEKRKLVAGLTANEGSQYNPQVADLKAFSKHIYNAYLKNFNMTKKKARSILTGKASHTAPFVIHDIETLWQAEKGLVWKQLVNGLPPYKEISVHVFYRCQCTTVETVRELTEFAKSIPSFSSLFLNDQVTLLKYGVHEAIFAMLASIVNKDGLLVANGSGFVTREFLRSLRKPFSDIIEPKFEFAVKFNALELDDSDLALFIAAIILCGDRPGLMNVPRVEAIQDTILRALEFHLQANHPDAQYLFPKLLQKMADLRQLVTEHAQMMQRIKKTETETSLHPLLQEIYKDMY
Sequence of Peroxisome proliferator-activated receptor gamma (Homo sapiens) (P37231 whole entry, looked up): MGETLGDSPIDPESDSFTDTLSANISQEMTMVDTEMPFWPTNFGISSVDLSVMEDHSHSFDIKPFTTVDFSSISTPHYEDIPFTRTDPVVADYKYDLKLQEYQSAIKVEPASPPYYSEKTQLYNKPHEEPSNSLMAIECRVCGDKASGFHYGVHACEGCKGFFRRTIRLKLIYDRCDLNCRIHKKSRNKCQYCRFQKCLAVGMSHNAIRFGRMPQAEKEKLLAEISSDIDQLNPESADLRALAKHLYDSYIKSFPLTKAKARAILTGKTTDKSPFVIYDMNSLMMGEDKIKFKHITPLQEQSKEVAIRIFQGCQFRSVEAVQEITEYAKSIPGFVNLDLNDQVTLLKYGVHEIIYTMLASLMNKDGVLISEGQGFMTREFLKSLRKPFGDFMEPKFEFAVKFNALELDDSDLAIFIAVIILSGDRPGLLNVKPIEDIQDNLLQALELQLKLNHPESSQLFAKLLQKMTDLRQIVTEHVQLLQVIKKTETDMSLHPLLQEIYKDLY

For the compound `Cc1cccc(O)c1C`, the Potency entry in assay [1], in assay [2], in assay [3], in [4], in [5] and in [6] was “inactive” in each case. The Potency result in [7], in [8], in assay [9], in assay [10], in assay [11] and in assay [12] was “inactive” throughout. The Potency result in assay [13], in assay [14], in assay [15], in [17] and in [19] was “inactive” throughout. The outcome in [16], in [21] and in [22] was inactive. Moreover, in assay [18], the activation was 5.02% (inactive). Further, the max response in assay [20] was -7.79%.
